“And” between values parts separate entries of the source, which are not always exact repeats. Equal values may be shown once. Inconclusive results are not listed. Where a structure was tested more than once in an assay, its records may differ in their call. The source made the active and inactive calls. Unless noted, calls come from the whole dose curve; as a rule, active = well fitted curve in the direction sought with a large enough effect in the repeat runs; inconclusive = weak or mixed curves; inactive = no such curve, though single readings can be large; an effect the other way counts as inactive or inconclusive.
Legend:
[1] = qHTS assay to identify small molecule agonists of the vitamin D receptor (VDR) signaling pathway - cell viability counter screen (AID 743224); note: nearly all actives have a fitted effect of over 50% in size; note: potency is the fitted concentration of half-maximal effect
Summary of the method: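 VDR-bla cells, 4 h after plating, exposed to compounds for 16 h at 37C; viability then read in the same wells as CellTiter-Glo luminescence after 30 min at room temperature, following the bla FRET read.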

[2] = qHTS assay to identify small molecule antagonists of the vitamin D receptor (VDR) signaling pathway - cell viability counter screen (AID 743225); note: nearly all actives have a fitted effect of over 50% in size
Summary of the method: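 In this counter screen, VDR-bla HEK 293T cells receive test compound plus 3 nM final calcitriol for 16 h at 37C. Room-temperature steps of 2 h with the beta-lactamase substrate, then 30 min with CellTiter-Glo, precede the luminescence read.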

[3] = qHTS assay to identify small molecule agonists of the NFkB signaling pathway (AID 1159509; active = well fitted curve in the direction sought with a large enough effect in the signal ratio in the repeat runs, not every such curve was filed as active; the % refers to the signal ratio; note: series mostly up to about 61 µM)
Summary of the method: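 NFkB-bla ME-180 cells with a beta-lactamase reporter under an NF-kB response element were plated overnight, treated with compounds in DMSO for 5 hr at 37 C, then loaded with FRET substrate for 1.5 hr at room temperature.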

[4] = qHTS assay to identify small molecule agonists of the NFkB signaling pathway - cell viability counter screen (AID 1159515; calls by dose curve; note: series mostly up to about 61 µM; nearly all actives have a fitted effect of over 55% in size)
Summary of the method: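 NFkB-bla ME-180 cells, 2,000/well, plated overnight at 37 C; compound added for 5 hr at 37 C. Viability read in the same wells as the bla reporter, by CellTiter-Glo luminescence after 30 min at room temperature.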

[5] = qHTS assay to identify small molecule agonists of the endoplasmic reticulum stress response signaling pathway (AID 1159516; active = well fitted activation curve with a large enough effect in the signal ratio in the repeat runs, not every such curve was filed as active; the % refers to the signal ratio)
Summary of the method: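 CellSensor ESRE-bla HeLa cells, 1,500 per well, plated overnight, then exposed to compounds for 5 hr at 37 C. Beta-lactamase reporter read with LiveBLAzer B/G FRET substrate after 2 hr at room temperature, 405 nm excitation, 460 and 530 nm emission.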

[6] = qHTS assay to identify small molecule antagonists of the retinoid-related orphan receptor gamma (ROR-gamma) signaling pathway - cell viability counter screen (AID 1159520); note: nearly all actives have a fitted effect of over 50% in size
Summary of the method: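 Tet-on ROR gamma CHO cells were given compounds for 2 hr, then doxycycline hyclate at 1 uM final, and incubated 16 hr at 37 C. Viability was measured as ATP content by CellTiter-Glo luminescence.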

[7] = target: Nuclear receptor ROR-gamma (Homo sapiens) (UniProt P51449); assay: qHTS assay to identify small molecule antagonists of the retinoid-related orphan receptor gamma (ROR-gamma) signaling pathway (AID 1159521; note: nearly all actives have a fitted effect of over 50% in size; note: potency is the fitted concentration of half-maximal effect)
Summary of the method: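 Screening format: cell-based luciferase reporter in CHO cells with doxycycline-inducible RORγ. Compound pre-exposure lasts 2 h, doxycycline is 1 uM final, induction runs 16 h at 37 C, and ONE-Glo luminescence is read.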

[8] = qHTS assay to identify small molecule agonists of the AP-1 signaling pathway - cell viability counter screen (AID 1159525; calls by dose curve; note: nearly all actives have a fitted effect of over 55% in size)
Summary of the method: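 AP-1-bla ME-180 cells in Opti-MEM with 0.5% dialyzed FBS, compound exposure 5 h at 37 C in 15-point titration. Viability read in the same wells as ATP content by CellTiter-Glo luminescence, normalised to tetra-n-octylammonium bromide and DMSO controls.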

[9] = qHTS assay to identify small molecule agonists of the AP-1 signaling pathway (AID 1159526; calls by dose curve)
[10] = target: Retinoic acid receptor RXR-alpha (Homo sapiens) (UniProt P19793); assay: qHTS assay to identify small molecule agonists of the RXR signaling pathway (AID 1159527; calls by dose curve; note: nearly all actives have a fitted effect of over 35% in size; note: potency is the fitted concentration of half-maximal effect)
Retinoic acid receptor RXR-alpha (Homo sapiens), sequence (P19793 whole entry, looked up): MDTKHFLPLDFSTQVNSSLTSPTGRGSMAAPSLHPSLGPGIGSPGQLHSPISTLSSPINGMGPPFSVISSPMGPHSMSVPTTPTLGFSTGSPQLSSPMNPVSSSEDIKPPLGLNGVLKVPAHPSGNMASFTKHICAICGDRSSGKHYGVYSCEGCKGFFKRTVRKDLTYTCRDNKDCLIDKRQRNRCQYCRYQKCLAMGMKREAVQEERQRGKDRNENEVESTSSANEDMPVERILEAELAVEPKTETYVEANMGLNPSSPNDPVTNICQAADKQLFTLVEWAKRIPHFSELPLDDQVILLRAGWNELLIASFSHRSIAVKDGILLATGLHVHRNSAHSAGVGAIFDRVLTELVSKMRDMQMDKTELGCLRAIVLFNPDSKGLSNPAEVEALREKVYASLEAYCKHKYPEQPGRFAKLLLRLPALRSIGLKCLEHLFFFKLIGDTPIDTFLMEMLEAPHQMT
Summary of the method: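 Fluorescence ratio readout (460 vs 530 nm) from GeneBLAzer RXR-alpha HEK 293T cells after 16 hr compound treatment; cells seeded 5 hr beforehand in low-serum, charcoal-stripped medium.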

[11] = qHTS assay to identify small molecule agonists of the RXR signaling pathway - cell viability counter screen (AID 1159529); note: nearly all actives have a fitted effect of over 50% in size; note: potency is the fitted concentration of half-maximal effect
Summary of the method: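 Viability read-out for the RXR-alpha agonist qHTS: luminescent CellTiter-Glo signal after 30 min at RT. HEK 293T bla reporter cells, 2% charcoal-stripped FBS, 16 hr compound incubation; tetraoctyl ammonium bromide as cytotoxic control.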

[12] = qHTS assay to identify small molecule antagonists of the retinoid acid receptor (RAR) signaling pathway - cell viability counter screen (AID 1159551); note: nearly all actives have a fitted effect of over 35% in size
Summary of the method: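 C3RL4 RARE-luciferase cells, 1,000/well, incubated overnight, then dosed with compound plus 1 uM retinol (final). After 6 hr at 37 C, viability read by CellTiter-Glo ATP luminescence following 30 min at room temperature.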

[13] = qHTS assay to identify small molecule antagonists of the retinoic acid receptor (RAR) signaling pathway (AID 1159552; note: nearly all actives have a fitted effect of over 50% in size; note: potency is the fitted concentration of half-maximal effect)
Summary of the method: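 Using a RARE-driven luciferase construct in C3RL4 cells, retinol at 1 uM final provided the agonist stimulus while compounds were co-applied. After 6 hours at 37 C, luminescence was recorded to flag inhibitors of retinol signaling.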

[14] = qHTS assay to identify small molecule agonists of the retinoic acid receptor (RAR) signaling pathway (AID 1159553); note: potency is the fitted concentration of half-maximal effect
Summary of the method: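 C3RL4 RARE-luciferase cells were seeded at 1,000/well and grown overnight at 37 C, then exposed to compounds for 6 hr at 37 C, 5% CO2. Luciferase reagent was added and luminescence was read after 30 min at room temperature.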

[15] = qHTS assay to identify small molecule antagonists of the estrogen related receptor signaling pathway with the pleiotropic PPARgamma coactivator (PGC) cell viability counter screen (AID 1224822;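 note: series mostly up to about 46 µM; viability read after 17.5 h compound exposure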)
Summary of the method: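 PGC/ERR cells rested 6 h, then compound-treated 17.5 h at 37 C. CellTiter-Fluor added for 30 min at 37 C, viability measured by fluorescence intensity.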

[16] = qHTS assay to identify small molecule agonists of the endoplasmic reticulum stress response signaling pathway - cell viability counter screen (AID 1159517; calls by dose curve; note: nearly all actives have a fitted effect of over 50% in size; note: potency is the fitted concentration of half-maximal effect)
Summary of the method: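 Counter-screen wells were identical to the reporter wells. Cells were plated at 1,500 per well and dosed for 5 hr, then read for luminescence 30 min after CellTiter-Glo addition.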

Measured: Potency

NC(=O)N1c2ccccc2C=Cc2ccccc21
not listed: [16]
inactive: all other assays above

NC(=O)NO
not listed: [2]
inactive: all other assays above

O=C1OC(c2ccc(O)cc2)(c2ccc(O)cc2)c2ccccc21
48.6 µM (active) and inactive: [13]
19.4 µM (active) and inactive: [11]
48.7 µM (active) and inactive: [1]
8.57 µM (active) and inactive: [7]
not listed: [2] | [9] | [10] | [15]
inactive: all other assays above

Cn1cnc2c1c(=O)[nH]c(=O)n2C
not listed: [2] | [16]
inactive: all other assays above

CCCCCCCCOc1ccc(C(=O)c2ccccc2)c(O)c1
inactive and 49 µM (active): [1]
not listed: [2] | [15] | [16]
inactive: all other assays above

C=C(C)C(N)=O
not listed: [2] | [15] | [16]
inactive: all other assays above

Cc1c(N(C)C)c(=O)n(-c2ccccc2)n1C
not listed: [2] | [7] | [13] | [14] | [15]
inactive: all other assays above

C#C[C@]1(O)CC[C@H]2[C@@H]3CCc4cc(O)ccc4[C@H]3CC[C@@]21C
30.4 µM (active) and inactive: [7]
not listed: [15]
inactive: all other assays above

CC1=C(/C=C/C(C)=C/C=C/C(C)=C/C(=O)O)C(C)(C)CCC1
active: [16] 43.7 µM | [14] 19.4 nM and 9.7 nM and 84.1 nM
not listed: [7] | [10]
inactive: all other assays above

Cc1c(N(C)CS(=O)(=O)O)c(=O)n(-c2ccccc2)n1C
not listed: [2] | [15]
inactive: all other assays above

NC(=O)OCC(COC(N)=O)c1ccccc1
not listed: [7]
inactive: all other assays above

NC(N)=NC(N)=NCCc1ccccc1
not listed: [7] | [15]
inactive: all other assays above

COC(=O)c1ccc(O)cc1
inactive and 6.16 µM (active): [10]
not listed: [7] | [15]
inactive: all other assays above

O=c1cc[nH]c(=O)[nH]1
not listed: [15] | [16]
inactive: all other assays above

CN(C)C=O
not listed: [2] | [5] | [15]
inactive: all other assays above

N[C@@H](Cc1c[nH]c2ccc(O)cc12)C(=O)O
not listed: [2] | [5]
inactive: all other assays above

COc1ccc(C(=O)c2ccccc2)c(O)c1
active: [14] 61.1 µM and 23.7 µM
not listed: [2] | [7] | [15] | [16]
inactive: all other assays above

CCCCOCCOCCSC#N
not listed: [7] | [15] | [16]
inactive: all other assays above

NCCNc1cccc2ccccc12
active: [13] 30.6 µM and 23.7 µM
not listed: [2] | [7] | [14] | [15] | [16]
inactive: all other assays above
